# Shown are actives, neighbours in structure and some others; about 0.93% of the full set was active somewhere.
# LAP4 TOR yeast = alters LAP4-GFP fluorescence in TOR pathway yeast screen; S. cerevisiae LAP4-GFP multiplex, flow cytometry GFP, 3 h; median GFP as percent of DMSO wells; GFP response vs DMSO, % at 10 µM; actives 0.34% (n = 320,000); AID 2023;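 active = GFP response vs DMSO above a set limit, about the screen mean plus 3 SD, cut at about 150% in these data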
# RPL19A-GFP yeast = yeast TOR pathway RPL19A-GFP modulation; S. cerevisiae RPL19A-GFP strain, flow cytometry, 3 h; active compounds read low; percent response vs DMSO, % at 10 µM; actives 0.3% (n = 330,000); AID 2025;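 active = percent response vs DMSO below 50%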;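 note: median channel GFP fluorescence of the barcoded RPL19A-GFP strain; ratio of sample median GFP to plate DMSO average so 100% = DMSO; lower means less RPL19A-GFP as with rapamycin TOR inhibition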
# AGP1 TOR yeast = alters AGP1-GFP fluorescence in TOR pathway yeast screen; actives 0.02% (n = 320,000); S. cerevisiae AGP1-GFP multiplex flow cytometry, 3 h; GFP as percent of DMSO wells; GFP response vs DMSO, % at 10 µM;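 active = GFP response relative to DMSO above a set limit, near screen average plus 3 SD, cut at about 150% in these data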;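 note: median GFP channel fluorescence of the gated AGP1 strain per well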
# CIT2 TOR yeast = yeast TOR pathway CIT2-GFP modulation | S. cerevisiae CIT2-GFP strain, flow cytometry, 3 h; 100 means same as DMSO wells | GFP response vs DMSO, % at 10 µM | actives 0.065% (n = 320,000) | AID 2029;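 active = GFP response relative to DMSO above a set limit, near the screen mean plus 3 SD, cut at about 150% in these data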;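 note: ratio of well median GFP fluorescence to mean of DMSO wells on the plate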
# MEP2-GFP yeast = modulators of TOR pathway MEP2-GFP in S. cerevisiae. AID 2016. S. cerevisiae MEP2-GFP strain, flow cytometry GFP, 3 h; 100% = DMSO control level. GFP response vs DMSO, % at 10 µM. actives 0.51% (n = 330,000);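 active = GFP response versus DMSO above a set limit, roughly screen mean plus 3 SD, cut at about 180% in these data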;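 note: median GFP fluorescence of the barcode-gated MEP2-GFP cells per well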
# LAP4-GFP pick2 = reconfirmed LAP4-GFP TOR pathway modulator in yeast | GFP response vs DMSO, % at 10 µM | S. cerevisiae LAP4-GFP strain, flow cytometry GFP, 3 h | shares compounds with LAP4 TOR yeast | AID 2621 | actives 20% (n = 590);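 active = GFP signal as percent of the solvent control above about 150%, meaning raised reporter expression, limit read from the data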;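 note: ratio of well median GFP fluorescence to plate DMSO mean so 100% = DMSO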
# MEP2-GFP pick2 = yeast MEP2-GFP modulation, second cherry pick; shares compounds with LAP4 TOR yeast; S. cerevisiae MEP2-GFP strain, flow cytometry GFP, 3 h; GFP response vs DMSO, % at 10 µM; actives 10% (n = 590);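 active = GFP signal above 150% of the solvent control wells, that is a rise of more than half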;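 note: median channel GFP fluorescence of all gated yeast cells per well; ratio of median GFP to plate DMSO average so 100% = DMSO level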
# RPL19A GFP CP2 = yeast RPL19A-GFP TOR reporter modulation, second cherry pick; GFP response vs DMSO, % at 10 µM; actives 3% (n = 590); AID 2623; S. cerevisiae RPL19A-GFP strain, flow cytometry GFP, 3 h; active compounds read low; 100% means same as DMSO wells; shares compounds with LAP4 TOR yeast;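 active = under 65% GFP response relative to DMSO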;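 note: median GFP channel fluorescence per well over the all cells gate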
# CIT2-GFP pick2 = second confirmation of modulators of TOR reporter CIT2-GFP in yeast; GFP response vs DMSO, % at 10 µM; AID 2624; S. cerevisiae CIT2-GFP strain, flow cytometry GFP, 3 h; DMSO control wells read 100%; actives 8% (n = 590); shares compounds with LAP4 TOR yeast;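 active = GFP response vs DMSO above about 150%, limit read from the data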;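 note: median green fluorescence per well over all gated yeast cells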
# AGP1 GFP CP2 = second confirmation of modulators of TOR reporter AGP1-GFP in yeast. shares compounds with LAP4 TOR yeast. S. cerevisiae AGP1-GFP strain, flow cytometry GFP, 3 h. percent response vs DMSO, % at 10 µM. 590 tested, under 10 active. AID 2643;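 active = over 150 percent of DMSO response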;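 note: median GFP channel fluorescence over all cells without mother daughter split; sample median GFP divided by mean DMSO control so 100% equals DMSO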
# Yeast autofluor = counter-screen for compound autofluorescence in yeast s288c cells; shares compounds with LAP4 TOR yeast; S. cerevisiae s288c, 520 nm autofluorescence, flow cytometry, 3 h; active compounds read high; zero means same as solvent-only cells; fluorescence change (kMESF span) at 33 µM; 610 tested, under 10 active; AID 2757;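 active = fluorescence span over the dose series, or activity score, above about 33, limit read from the data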
# Yeast autofl DR = yeast s288c autofluorescence artifact in dose response; fluorescence change (span) at 33 µM; S. cerevisiae s288c parental, compound autofluorescence, flow cytometry, 3 h; shares compounds with LAP4 TOR yeast; AID 488829; 110 tested, under 10 active;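 active = fluorescence change span, or the activity score built from it, above 25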
# TORC1 bypass = wildtype yeast growth loss with TORC1 bypass cells unaffected; shares compounds with LAP4 TOR yeast; S. cerevisiae BY4741 spot growth rating, 48-72 h; active compounds read low; growth rating (0-3) at 30 µM; 120 tested, under 10 active; AID 504456;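 active = growth rating at most 1 for wild type yeast while the TORC1 bypass strain still grows fully, rated 3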
# Numbers without * were called inactive; x = no result shown.
SMILES,LAP4 TOR yeast,RPL19A-GFP yeast,AGP1 TOR yeast,CIT2 TOR yeast,MEP2-GFP yeast,LAP4-GFP pick2,MEP2-GFP pick2,RPL19A GFP CP2,CIT2-GFP pick2,AGP1 GFP CP2,others
S=C(NCCNCc1ccccc1)NC1CCCCC1,90.8,52.1,56.6,92.8,140.2,101.0,99.8,100.9,100.7,101.6,
COc1ccc(-c2cn(Cc3ccc(C(=O)c4ccccc4)cc3)nn2)cc1,163.8*,86.6,96.7,104.9,114.0,100.2,96.1,98.9,119.6,100.0,
O=C(/C=C/c1cccc([N+](=O)[O-])c1)c1ccco1,146.9,87.8,85.0,83.9,90.7,x,x,x,x,x,
COc1ccc(/C=C/C(=O)c2cc(Br)ccc2O)cc1OC,127.7,92.7,87.9,106.7,111.6,x,x,x,x,x,
O=C(O)c1cccc(-n2cccc2/C=C/[N+](=O)[O-])c1,162.7*,93.5,102.8,91.6,93.8,110.2,99.6,104.2,116.8,102.9,
O=C(CCS(=O)(=O)c1ccccc1)Nc1nc(-c2ccccn2)cs1,97.1,97.3,96.0,93.4,96.8,104.2,101.3,98.7,100.1,100.0,Yeast autofluor=-0.1
CNc1nc(N)c([N+](=O)[O-])c(Nc2cc(OC)ccc2OC)n1,x,x,x,x,x,x,x,x,x,x,Yeast autofl DR=0.31;TORC1 bypass=3
Nc1nc(N)c2nc(-c3ccccc3)c(N)nc2n1,115.0,60.9,43.6,115.8,332.2*,97.2,97.8,98.0,93.2,99.1,
COCCNc1nc(C)cc(-c2cc(C(=O)Nc3ccccc3)on2)n1,102.6,97.5,89.1,92.6,90.0,101.9,103.2,100.2,107.4,97.7,
Cc1ccc(S(=O)(=O)N2CCOCC2)cc1NC(=O)c1cc([N+](=O)[O-])ccc1N1CCOCC1,107.0,98.0,108.7,102.3,101.6,x,x,x,x,x,
CCOc1ccc(Nc2nc(NC)nc(N)c2[N+](=O)[O-])cc1,x,x,x,x,x,x,x,x,x,x,Yeast autofl DR=0.05;TORC1 bypass=3
Oc1ccc(-c2c(-c3ccsc3)sc3ccccc23)cc1,153.4*,90.8,79.7,83.9,88.0,114.2,104.8,89.5,97.3,88.7,
COc1ccccc1Nc1nc(NCCO)nc(N)c1[N+](=O)[O-],107.9,95.9,100.4,97.5,91.1,x,x,x,x,x,
C=C1CCN([C@@H](C)C(=O)OCc2cccc(C)c2)S(=O)(=O)c2ccccc21,153.4*,98.0,91.5,124.9,97.9,99.0,98.2,99.6,98.4,97.4,
Cc1ccc(NC(=O)c2ccccc2NC(=O)CCC(=O)O)cc1,101.2,104.1,101.6,102.8,101.1,x,x,x,x,x,
COc1ccc(N=Cc2nc(-c3ccccc3)oc2OC(C)=O)cc1,119.9,102.8,101.0,89.5,97.9,x,x,x,x,x,Yeast autofluor=0
O=C(O)c1cccc(S(=O)(=O)Nc2ccc(S(=O)(=O)N3CCOCC3)cc2)c1,89.8,58.2,84.9,91.9,129.3,102.2,110.0,97.8,105.7,98.1,Yeast autofluor=0
Oc1c(Br)cc(Br)cc1C=Nc1cccnc1,148.2,61.1,60.5,87.2,87.7,125.0,123.1,70.4,131.2,94.2,
O=C(OCn1ncc(Br)c(Br)c1=O)c1ccccc1Cl,203.1*,87.5,96.4,84.4,89.8,x,x,x,x,x,Yeast autofluor=0
CC(C)(C)n1nc(-c2ccc(F)cc2)c2c(N)ncnc21,177.7*,47.7*,92.2,51.2,104.5,137.3,136.2,47.5*,61.2,86.3,Yeast autofluor=-0.4;Yeast autofl DR=0.29;TORC1 bypass=3
CCCNc1nc(-c2cc(C(=O)Nc3ccccc3)on2)cc(C(C)C)n1,115.0,98.0,92.4,97.9,107.0,100.2,99.6,94.2,96.0,104.4,
O=C(Cc1cccs1)NNC(=S)NCc1ccc(Cl)cc1,96.0,91.5,98.0,102.7,92.4,x,x,x,x,x,
O=C1c2cccc3c([N+](=O)[O-])ccc(c23)C(=O)N1O,227.9*,147.8,115.8,273.8*,350.2*,x,x,x,x,x,Yeast autofluor=20.1
N#Cc1c(Nc2cccc(F)c2)sc2c(O)cc(=O)[nH]c12,100.7,94.3,103.3,102.2,100.5,x,x,x,x,x,
Cc1ccoc1C(=O)N1CCCCC1C(=O)O (centres undefined),101.4,99.8,106.4,103.1,97.9,x,x,x,x,x,
SMILES,LAP4 TOR yeast,RPL19A-GFP yeast,AGP1 TOR yeast,CIT2 TOR yeast,MEP2-GFP yeast,LAP4-GFP pick2,MEP2-GFP pick2,RPL19A GFP CP2,CIT2-GFP pick2,AGP1 GFP CP2,others
Cc1cc(C)c(C)c(S(=O)(=O)ON2C(=O)c3ccccc3C2=O)c1C,247.8*,98.7,68.8,82.3,91.6,x,x,x,x,x,Yeast autofluor=0.81
Cc1cc(C)c(S(=O)(=O)ON2C(=O)c3ccccc3C2=O)cc1C,170.8*,70.3,75.2,76.2,108.6,x,x,x,x,x,Yeast autofluor=2.24
CSc1nc(Cc2ccc(Cl)cc2)nc2ccccc12,161.4*,78.3,100.9,82.5,97.6,100.2,104.8,99.7,104.3,96.7,
Cc1ccc(S(=O)(=O)ON2C(=O)c3ccccc3C2=O)c(C)c1,122.1,61.4,57.1,69.7,98.5,132.3,167.7*,70.6,122.4,87.0,Yeast autofluor=1.31
O=C1C=CC(=O)N1c1cccc(-c2ccccc2)c1,206.3*,64.7,77.4,60.7,97.8,x,x,x,x,x,Yeast autofluor=1.82
COCc1nc(-c2cc(OC)c(OC)c(OC)c2)no1,109.4,24.8*,22.6,98.9,792.9*,103.8,104.8,100.9,98.4,100.5,
Cn1cc(C(=O)Nc2ccc(C#N)cc2)c2ccccc2c1=O,93.1,106.5,98.4,101.9,107.8,x,x,x,x,x,
